{"source": "PubChem BioAssay AID1347071", "about": "(National Center for Advancing Translational Sciences (NCATS), 2019)", "note": "In all, about 410,000 compounds went through this assay and about 260 (0.063%) were called active. About 2% were inconclusive and are not listed. The entries come from a sample that favours actives as a whole. Unmarked numbers belong to inactive results. The call rests on the fitted dose curve; in most records, active means well fitted activation curve with a large enough effect; inconclusive means small, poorly fitted or top-dose-only effect; inactive means no such curve, though single readings can be large or run the other way."}
{"test": "qHTS for compounds that reverse cellular toxicity of Amyloid beta (A-beta) peptide in yeast: Primary Screen; further: nearly all actives have a fitted effect of over 55% in size", "settings": "yeast expressing A-beta42, growth rescue, OD600, 48 h; series mostly up to 46.1 µM; growth rescue: at the top concentration", "from_the_text": "The A-beta peptide is produced by the processing of the amyloid precursor protein (APP) by two proteases, beta and gamma secretases. […] A-beta42 is regarded as the most amyloidogenic form due to its hydrophobicity; however, precisely how A-beta42 induces neurotoxicity is unclear. To understand further this biology and its potential therapeutic implications for human neurodegenerative disease, a quantitative high-throughput screen for compounds that reverse the cellular toxicity of the A-beta peptide was developed. A yeast based screen was used because it recapitulates the salient feature of protein mis-folding disorder accurately. This cell-based phenotypic screen provides a significant, unbiased advantage by letting the compounds and models inform us which proteins or pathways are most relevant. The ideal chemical candidates would therefore have activity in both our primary yeast and secondary neuronal toxicity assays, as well as in mouse models. They will be valuable tools for dissecting diverse protein homeostasis pathologies and could potentially become the focus for future pre-clinical development. For this luminescence assay, inhibition of A-beta rescues the toxic effect in the yeast cell, resulting in increase of signals and the desired phenotype of \"Activator\". This screen is run against the Molecular Libraries Small Molecule Repository (MLSMR) and the NCGC Sytravon Library Collection.\nNIH Chemical Genomics Center [NCGC]\nNIH Molecular Libraries Probe Centers Network [MLPCN]\nAssay Submitter (PI): Susan Lindquist, Whitehead Institute, Massachusetts Institute of Technology\n[1] Vassar R,et al (1999). Beta-secretase cleavage of Alzheimer's amyloid precursor protein by the transmembrane aspartic protease BACE. Science. 286: 735-741.\n[2] Yan R, et al (1999). Membrane-anchored aspartyl protease with Alzheimer's disease beta-secretase activity. Nature. 402: 533-536.\nTwo and a half microliter / well of yeast growth medium were dispensed in a 1536 assay plate. Compounds were pinned using the Kalypsys robotic system followed by addition of 2.5 uL / well yeast solution. The assay plates were incubated at 30 C. After 48 hr, the absorbance signal at 600 nm was obtained using the PerkinElmer ViewLux plate reader to assess yeast growth. The data was normalized to the positive control of an equimolar mixture of ferric chloride (FeCl3) and clioquinol and to the negative control DMSO.", "units": {"growth rescue": "%"}}
{"smiles": "CCOC(=O)N1CCc2c(sc3c2c(=O)n(Cc2ccccc2)c(=O)n3CC(=O)Nc2cccc(C)c2)C1", "growth rescue": 1.66}
{"smiles": "Cc1ccc([C@H]2N[C@]3(CCCN(Cc4ccccc4)C3=O)[C@H]3C(=O)N(Cc4ccccc4)C(=O)[C@@H]23)cc1", "growth rescue": -6.57}
{"smiles": "CCCn1c2ccccc2c2cnn(CC(=O)N3CCCC(C(=O)OCC)C3)c(=O)c21", "note": "(stereo not given)", "growth rescue": 13.4}
{"smiles": "Fc1ccc(Nc2nc(SCc3ccccc3Cl)nc3ccccc23)cc1", "growth rescue": -45.3}
{"smiles": "COCCNc1ncnc2c1c(-c1ccccc1)cn2-c1ccc(C)c(Cl)c1", "growth rescue": -0.39}
{"smiles": "CCOc1ccc(-n2c(C)nc3c(cnn3-c3ccc(C)cc3)c2=O)cc1", "growth rescue": 6.45}
{"smiles": "Cc1ccccc1-n1c(=O)c2ccccc2n(Cc2ccc(F)cc2)c1=O", "growth rescue": 8.53}
{"smiles": "CCc1ccc(NC(=O)c2nn(-c3ccc(C)cc3)c(=O)n(C)c2=O)cc1", "growth rescue": -10.6}
{"smiles": "Cc1nnc(N2CCC(C(=O)Nc3ccc(F)cc3)CC2)c2nn(-c3ccc(Cl)cc3)c(C)c12", "growth rescue": 5.45}
{"smiles": "CC(C)CCNC(=O)CSc1nc2ccccc2nc1Cc1ccc(Cl)cc1", "growth rescue": 9.91}
{"smiles": "O=C(CSc1oc(-c2ccccc2)nc1S(=O)(=O)c1ccc(Br)cc1)NC1CCCCC1", "growth rescue": 5.91}
{"smiles": "CCS(=O)(=O)N1CCc2cc(C(=O)NCc3ccc(OC)cc3)ccc21", "growth rescue": -14}
{"smiles": "COc1cc(OC)cc(-c2nc3nc(C)c(CCC(=O)Nc4ccc(C)cc4)c(C)n3n2)c1", "growth rescue": -8.3}
{"smiles": "CC(C)n1c(=S)[nH]c2cc(C(F)(F)F)ccc21", "Potency": "12.6 µM (active)"}
{"smiles": "CCOc1ccc(NC(=O)CCC(=O)N2CC(C)Oc3ccc(C)cc32)cc1", "note": "(stereo not given)", "growth rescue": 7.46}
{"smiles": "Cn1c(=O)c2c(-c3ccccc3Br)n(Cc3ccccc3)cc2n(C)c1=O", "growth rescue": -12.3}
{"smiles": "O=C(CCn1ccc2cc(S(=O)(=O)N3CCCC3)ccc21)NCc1cccc(Cl)c1", "growth rescue": 2.11}
{"smiles": "Cc1cccc(Cn2c(CN3CCC(C(=O)NCc4ccccc4Cl)CC3)cc3ccccc32)c1", "growth rescue": 10.4}
{"smiles": "COc1cccc(-n2cc(C(=O)NCc3cccc(Cl)c3)c3ccccc3c2=O)c1", "growth rescue": -6.71}
{"smiles": "Cc1ccc(C(=O)CSc2nc(-c3ccccc3)nc3c2CCCC3)c(C)c1", "growth rescue": -11.5}
{"smiles": "CCn1c(CNC(=O)C23CC4CC(CC(C4)C2)C3)nnc1SCC(=O)Nc1ccc(OC)cc1", "growth rescue": -8.21}
{"smiles": "Cc1nnc(N2CCCC(C(=O)NCCN(C)C)C2)c2nn(-c3ccccc3)c(C)c12", "note": "(stereo not given)", "growth rescue": -0.421}
{"smiles": "Cc1cccc(NC(=O)C2CCCN2S(=O)(=O)c2cccc3nsnc23)c1C", "note": "(stereo not given)", "growth rescue": -2.47}
{"smiles": "COc1ccc(OCCCn2c(C)nc3cc(C)c(C)cc32)cc1", "growth rescue": -4.77}
{"smiles": "COc1ccccc1OCC(=O)Nc1nnc2n1CCS2", "growth rescue": -8.79}
{"smiles": "O=c1cc(COc2cccc(C(F)(F)F)c2)nc2sc3c(n12)CCCC3", "growth rescue": 2.31}
{"smiles": "O=C1[C@H]2[C@@H](c3ccc(C(F)(F)F)cc3)N[C@]3(CCCN(Cc4ccc(Cl)cc4)C3=O)[C@H]2C(=O)N1Cc1ccccc1", "Potency": "8.91 µM (active)"}
{"smiles": "COc1ccc(C(=O)NC(=S)NC2CCCCC2)cc1", "Potency": "12.6 µM (active)"}
{"smiles": "CC1=C(C(=O)Nc2ccccc2Cl)C(c2cccs2)n2ncnc2N1", "note": "(stereo not given)", "growth rescue": -18.5}
{"smiles": "COc1ccccc1CNC(=O)C(Cc1ccccc1)NS(=O)(=O)c1ccc2c(c1)oc(=O)n2C", "note": "(stereo not given)", "growth rescue": 0.772}
{"smiles": "Cc1c(-c2nc(-c3ccc4c(c3)OCO4)no2)nnn1-c1ccc(Br)cc1F", "growth rescue": -2.02}
{"smiles": "CCOc1ccccc1C(=O)Nc1ccc(S(=O)(=O)N2CCCCC2c2cccnc2)cc1", "note": "(stereo not given)", "growth rescue": -13.3}
{"smiles": "CC1=C(c2ccc(C)cc2)S(=O)(=O)NC1=NCCCN1CCN(c2cc(C)ccc2C)CC1", "growth rescue": 7.63}
{"smiles": "O=C(CNS(=O)(=O)c1cccs1)N1CCN(c2ccccc2Cl)CC1", "growth rescue": 5.4}
{"smiles": "COc1ccc(CCN2C(=O)c3oc4cc(C)cc(C)c4c(=O)c3C2c2ccccc2F)cc1OC", "note": "(stereo not given)", "growth rescue": -7.53}
{"smiles": "CCOc1ccc(CNC(=O)C2CCN(c3nnc(-n4cccc4CNc4ccc(C)cc4)s3)CC2)cc1OC", "growth rescue": -2.64}
{"smiles": "COc1ccc(OC)c(-n2nnc3c(sc4nc(C)c(Br)c(C)c43)c2=O)c1", "growth rescue": -12.2}
{"smiles": "CCc1ccc(NC(=O)CN2C(=O)C(c3ccccc3)=NC23CCCCCC3)cc1", "growth rescue": -33.6}
{"smiles": "COc1ccc(S(=O)(=O)N2CCN(C(=O)NC3CCCCC3)CC2)cc1", "growth rescue": -11}
{"smiles": "CCC(=O)N1c2ccccc2CC1C(=O)N1CCN(c2ccccc2)CC1", "note": "(stereo not given)", "growth rescue": -3.88}
{"smiles": "COc1ccc(-c2cc(NCc3ccc(F)cc3)n3cnnc3n2)cc1", "growth rescue": -4.36}
{"smiles": "O=C(NC1CC(=O)N(c2ccccc2)C1)c1ccco1", "note": "(stereo not given)", "growth rescue": 11.5}
{"smiles": "CCn1cc(C(=O)N2CCN(c3cc(C)ccc3C)CC2)c(=O)c2cc(S(=O)(=O)N(C)C3CCCCC3)ccc21", "growth rescue": 4.49}
{"smiles": "CCOC(=O)c1c(NC(=O)CSc2cn(CCNC(=O)c3cccc(C(F)(F)F)c3)c3ccccc23)sc2c1CCC2", "growth rescue": -8.29}
{"smiles": "COc1ccc(-c2cn3nc(N4CCCC(C(=O)NCCCOC(C)C)C4)sc3n2)cc1", "note": "(stereo not given)", "growth rescue": -9.82}
{"smiles": "CCOCCc1nn2c(=O)cc(COC(=O)CNC(=O)c3ccc(C(C)(C)C)cc3)nc2s1", "growth rescue": -7.06}
{"smiles": "CCOC(=O)c1ccc(N2C(=O)c3n[nH]c(-c4ccco4)c3C2c2ccc(O)cc2)cc1", "note": "(stereo not given)", "growth rescue": -17}
{"smiles": "CCOC(=O)c1c(NC(=O)/C(C#N)=C/c2ccccc2)sc2c1CCC2", "growth rescue": -4.42}
{"smiles": "Cc1c(Cl)cccc1NC(=S)N(Cc1ccccc1)Cc1cccnc1", "growth rescue": 10.9}
{"smiles": "Cc1ccc(N(CC(=O)NCc2ccc(Cl)cc2)S(=O)(=O)N(C)C)cc1", "growth rescue": 13}
{"smiles": "Cc1cccc(OCCSc2nc3ccccc3n2CC(=O)N2CCCCC2)c1C", "growth rescue": -18.2}
{"smiles": "COCCn1c(SCC(=O)c2cc(C)ccc2C)nc2cc(C(=O)NC3CCCC3)ccc2c1=O", "growth rescue": -7.47}
{"smiles": "Cc1cccc(C)c1NC(=S)N(Cc1cccnc1)Cc1ccccc1Cl", "growth rescue": 17.9}
{"smiles": "CCN1C(=O)c2ccccc2S(=O)c2ccc(C(=O)NCc3ccc(F)cc3)cc21", "note": "(stereo not given)", "growth rescue": 16.3}
{"smiles": "COc1ccc(CN2CCc3nc(Nc4ccccc4)ncc3C2)c(OC)c1OC", "growth rescue": 4.24}
{"smiles": "Cc1ccc(Cl)cc1NC(=O)COC(=O)CC(C)(C)C", "growth rescue": 7.7}
{"smiles": "Cn1c(=O)c2c(ncn2CC(=O)Nc2cccc(C(F)(F)F)c2)n(C)c1=O", "growth rescue": -3.94}
{"smiles": "COc1ccccc1OCCC(=O)OCC(=O)NC(=O)NC(C)(C)C", "growth rescue": 6.23}
{"smiles": "CCN(CCCNC(=O)c1ccc(Sc2ccc(C)cc2)c(NC(C)=O)c1)c1cccc(C)c1", "growth rescue": -1.54}
{"smiles": "CCOc1ccccc1NC(=O)Cn1c(=O)n(Cc2ccccc2)c(=O)c2c(C)c(C(=O)N(C)C)sc21", "growth rescue": 8.18}
